Experimental findings from PubChem BioAssay (EPA / NIEHS) are described below.

Assay [1] concerns the target rat Thyrotropin Releasing Hormone Receptor (TRH), Trhr (gene 25570) (UniProt Q01717). Description: NVS_GPCR_rTRH: NovaScreen (NVS) G Protein-Coupled Receptor Assay for rat Thyrotropin Releasing Hormone Receptor (TRH) (AID 2283329).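 Further: hit means lower bound tracer signal versus DMSO baseline.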 The procedure, abridged: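 Rat forebrain membrane prep, radioligand displacement, filter scintillation readout at 4 h. Single conc 25 uM, duplicate; actives retested as concentration series. DMSO = negative control/baseline.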

Assay [2] deals with Estrogen receptor (Homo sapiens) (UniProt P03372). In words: OT_ER_ERaERa_1440: Odyssey Thera (OT) 24-hour HEK293T Protein-Complementation Assay for Estrogen Receptor-alpha/-alpha Homodimer (AID 2283349).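 Further: hits raise fluorescence above DMSO for agonists and antagonists alike.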 The procedure, abridged: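 Stably transfected HEK293T; ERα LBD homodimer PCA. 24 h dosing, fluorescence intensity read, gain-of-signal vs DMSO.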
Chain of Estrogen receptor (Homo sapiens) (P03372 whole entry, looked up, the tested form may be a part): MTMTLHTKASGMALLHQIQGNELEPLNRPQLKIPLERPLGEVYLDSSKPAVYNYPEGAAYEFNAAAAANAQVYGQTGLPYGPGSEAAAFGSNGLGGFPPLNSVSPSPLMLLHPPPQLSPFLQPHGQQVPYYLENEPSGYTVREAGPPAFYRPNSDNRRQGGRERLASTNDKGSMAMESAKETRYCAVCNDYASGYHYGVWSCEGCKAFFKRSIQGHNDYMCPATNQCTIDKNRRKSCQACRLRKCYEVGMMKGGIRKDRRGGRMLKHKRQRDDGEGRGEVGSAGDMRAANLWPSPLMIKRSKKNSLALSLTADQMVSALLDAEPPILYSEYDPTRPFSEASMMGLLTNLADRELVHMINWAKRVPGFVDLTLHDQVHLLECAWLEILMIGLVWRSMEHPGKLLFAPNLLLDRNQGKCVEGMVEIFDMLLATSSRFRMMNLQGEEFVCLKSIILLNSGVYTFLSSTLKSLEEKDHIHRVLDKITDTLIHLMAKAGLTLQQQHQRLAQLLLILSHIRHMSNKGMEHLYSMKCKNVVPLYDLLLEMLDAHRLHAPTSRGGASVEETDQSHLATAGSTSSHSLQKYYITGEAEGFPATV
For assay [3] the target is unchanged. In words: OT_ER_ERaERa_0480: Odyssey Thera (OT) 8-hour HEK293T Protein-Complementation Assay for Estrogen Receptor-alpha/-alpha Homodimer (AID 2283351).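 Further: rise in fluorescence from reassembled reporter fragments on ERα LBD homodimer in nucleus or whole cell.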 In short, it runs like this:
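Read-out: fluorescence intensity rise relative to DMSO, nuclear for agonists, nuclear plus cytoplasmic for antagonists. Construct is the ERα LBD (aa 310-547) homodimer fragment-complementation pair, stably expressed in HEK293T; exposure 8 h.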

The target of assay [4] is Estrogen receptor (Homo sapiens) + Estrogen receptor beta (Homo sapiens) (UniProt P03372+Q92731). Description: OT_ER_ERaERb_0480: Odyssey Thera (OT) 8-hour HEK293T Protein-Complementation Assay for Estrogen Receptor-alpha/-beta Heterodimer (AID 2283352). In short, it runs like this:
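HEK293T cells expressing ER-alpha/ER-beta LBD fusions to complementary reporter fragments were dosed with compound for 8 hours. Heterodimer formation was read as increased nuclear (agonist) or nuclear plus cytoplasmic (antagonist) mean fluorescence intensity versus DMSO vehicle.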

Assay [5] has as its target bovine Gamma-Aminobutyric Acid Type A Receptor BDZ, alpha 5 site (GABARa5), GABRA5 (gene 523515) (UniProt Q08E50). In words: NVS_LGIC_bGABARa5: NovaScreen (NVS) Ligand-Gated Ion Channel Assay for bovine Gamma-Aminobutyric Acid Type A Receptor BDZ, alpha 5 site (GABARa5) (AID 2283323). In short, it runs like this:
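Tested first in duplicate at a single 25 uM, with hits re-run in concentration series to a 50 uM maximum. Bovine hippocampal membranes; specific radioligand displacement measured by filter scintillation counting 1 hr post-dose.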

In assay [6] the target is human Peripheral-type Benzodiazepine Receptor (PBR), TSPO (gene 706) (UniProt P30536). In words: NVS_MP_hPBR: NovaScreen (NVS) Membrane Protein Assay for human Peripheral-type Benzodiazepine Receptor (PBR) (AID 2283331).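 Further: hits reduce radioligand binding relative to DMSO baseline.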 The procedure, abridged:
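Using human colon-derived membranes, this one-endpoint binding test reads radioligand loss by scintillation after 1 h. Screening started at 25 uM in duplicate, with positive and negative controls on every plate, and actives moved to dose series.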

The target of assay [7] is rat Peripheral-type Benzodiazepine Receptor (PBR), Tspo (gene 24230) (UniProt P16257). Description: NVS_MP_rPBR: NovaScreen (NVS) Membrane Protein Assay for rat Peripheral-type Benzodiazepine Receptor (PBR) (AID 2283335). The procedure, abridged: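 Single-concentration duplicate screening at 25 uM preceded concentration-series retesting of actives. Binding of a specific radioligand to rat kidney membrane PBR was read by filtration radiodetection after 1 h, with plate-wise positive and negative controls.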
Chain of rat Peripheral-type Benzodiazepine Receptor (PBR), Tspo (gene 24230) (P16257 whole entry, looked up): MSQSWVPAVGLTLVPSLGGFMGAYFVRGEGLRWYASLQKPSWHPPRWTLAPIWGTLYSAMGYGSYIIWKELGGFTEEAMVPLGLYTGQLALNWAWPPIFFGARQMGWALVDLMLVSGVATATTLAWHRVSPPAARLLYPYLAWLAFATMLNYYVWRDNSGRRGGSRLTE

In assay [8] the target is Androgen Receptor/SRC-1 Co-activator, AR (gene 367) (UniProt P10275). In words: OT_AR_ARSRC1_0480: Odyssey Thera (OT) 8-hour HEK293T Protein-Complementation Assay for Androgen Receptor/SRC-1 Co-activator (AID 2283354).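 Further: hits raise the complementation signal above DMSO so AC50 marks enhancers.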 In short, it runs like this: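 After 8 h dosing, stably expressing HEK293T cells with split-Venus AR/SRC-1 fusions were imaged (488, 635nm). The 488nm N/C ratio per image gave the endpoint, analysed in the positive direction against DMSO.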

Assay [9] is described as follows: NVS_IC_rCaBTZCHL: NovaScreen (NVS) Ion Channel Assay for Calcium Channel, Type L, Benzothiazepine Site (CaBTZCHL) (AID 2283337). The procedure, abridged: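 Rat cortical membrane preparation, cell-free. Radioligand displaced by test chemical; 1.5 h incubation; filtration, scintillation count. DMSO = negative control/baseline. Primary: duplicate, 25 uM; secondary: concentration series.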

Assay [10] addresses chimpanzee Androgen Receptor (AR), AR (gene 747460) (UniProt O97775). Description: NVS_NR_cAR: NovaScreen (NVS) Nuclear Receptor Binding Assay for chimpanzee Androgen Receptor (AR) (AID 2283346). In short, it runs like this: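 Cell-free radioligand displacement using receptor protein extracted from Sf9/Sf21 cells; bound radioligand measured by scintillation counting 72 hours after chemical dosing. Loss of signal versus DMSO baseline indicates binding; primary screen single-concentration in duplicate at 25 uM, actives followed in concentration series.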

The target in assay [11] is bovine Estrogen Receptor (ER), ESR1 (gene 407238) (UniProt P49884). In words: NVS_NR_bER: NovaScreen (NVS) Nuclear Receptor Binding Assay for bovine Estrogen Receptor (ER) (AID 2283345).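 Further: actives lower the bound radioligand count which means they displace the ER ligand.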 The procedure, abridged: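 Scintillation counting of displaced radioligand gave the readout; bovine uterine membrane extract supplied the receptor. Measured 18 h post-dose, normalized to DMSO baseline. Single 25 uM duplicate screen preceded concentration-response follow-up.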
Chain of bovine Estrogen Receptor (ER), ESR1 (gene 407238) (P49884 whole entry, looked up): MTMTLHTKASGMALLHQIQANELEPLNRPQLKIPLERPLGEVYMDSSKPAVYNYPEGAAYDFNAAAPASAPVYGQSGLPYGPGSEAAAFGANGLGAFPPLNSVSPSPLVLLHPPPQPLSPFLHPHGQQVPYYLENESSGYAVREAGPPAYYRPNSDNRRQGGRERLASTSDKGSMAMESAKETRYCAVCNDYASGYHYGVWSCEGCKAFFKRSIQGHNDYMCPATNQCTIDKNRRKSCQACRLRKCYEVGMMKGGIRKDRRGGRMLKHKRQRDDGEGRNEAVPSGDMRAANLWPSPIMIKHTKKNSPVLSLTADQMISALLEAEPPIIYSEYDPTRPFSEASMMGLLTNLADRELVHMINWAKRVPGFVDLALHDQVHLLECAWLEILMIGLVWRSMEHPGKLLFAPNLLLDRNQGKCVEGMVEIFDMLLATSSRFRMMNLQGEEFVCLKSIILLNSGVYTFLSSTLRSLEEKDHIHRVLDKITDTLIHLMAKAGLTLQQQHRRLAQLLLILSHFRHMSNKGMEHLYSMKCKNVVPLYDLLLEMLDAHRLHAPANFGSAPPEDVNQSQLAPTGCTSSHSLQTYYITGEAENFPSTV

For assay [12], the target named is Estrogen receptor (Homo sapiens) (UniProt P03372). In words: NVS_NR_hER: NovaScreen (NVS) Nuclear Receptor Binding Assay for human Estrogen Receptor (ER) (AID 2283348). The procedure, abridged: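 Radiodetection of ligand displacement in a lysate-based, cell-free format using MCF7 extracts, read at 18 hours. Duplicate 25 uM primary testing, then concentration series for actives.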

The target in assay [13] is rat Opioid Receptor, Non-selective Binding, Oprm1 (gene 25601) (UniProt P33535). In words: NVS_GPCR_rOpiate_NonSelective: NovaScreen (NVS) G Protein-Coupled Receptor Assay for rat Opioid Receptor, Non-selective Binding (AID 2283318). The procedure, abridged: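 Filter-based radioligand displacement using rat forebrain membrane preparations, measured 1.5 h post-dosing. Single-concentration duplicate screen at 25 uM, follow-up in concentration series; activity taken as signal loss relative to DMSO.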

The target of assay [14] is Sodium channel protein type 1 subunit alpha (Rattus norvegicus) (UniProt P04774). In words: NVS_IC_rNaCh_site2: NovaScreen (NVS) Ion Channel Assay for rat Sodium Channel, Site 2 (NaCh) (AID 2283322).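 Further: hit means loss of radioligand binding signal relative to DMSO so AC50 marks displacement.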 The procedure, abridged:
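Initial duplicate single-point testing at 25 uM, followed by concentration-response runs for actives. Binding of radioligand to rat forebrain membranes quantified after 1 h via filter-based radiodetection.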

Assay [15] concerns the target rat Gamma-Aminobutyric Acid Type A Receptor, Non-Selective (GABAR-NonSelective), Gabra1 (gene 29705) (UniProt P62813). In words: NVS_LGIC_rGABAR_NonSelective: NovaScreen (NVS) Ligand-Gated Ion Channel Assay for rat Gamma-Aminobutyric Acid Type A Receptor, Non-Selective (GABAR-NonSelective) (AID 2283326). The procedure, abridged:
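Compounds were first screened in duplicate at 25 uM, with actives run as singleton concentration series (max 50 uM). Binding of a radioligand to rat whole-brain GABA-A preparation was measured by filtration and scintillation counting after 1 h, DMSO baseline.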

Assay [16] concerns the target Voltage-gated inwardly rectifying potassium channel KCNH2 (Homo sapiens) (UniProt Q12809). In words: NVS_IC_hKhERGCh: NovaScreen (NVS) Ion Channel Assay for human Potassium Channel ERG (KhERGCh) (AID 2283333). The procedure, abridged: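 Membranes from CHO cells expressing human ERG; displacement of radioligand measured by filtration and scintillation after 0.75 h. Single-concentration duplicate screen at 25 uM, then concentration-response for actives; DMSO baseline.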

For assay [17], the system named is guinea pig Histamine Receptor (H2), gene 100729734. In words: NVS_GPCR_gH2: NovaScreen (NVS) G Protein-Coupled Receptor Assay for guinea pig Histamine Receptor (H2) (AID 2283342). In short, it runs like this: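 Guinea pig striatal membrane preparation with specific radioligand; bound counts measured by filtration and scintillation 1 h post-dosing, DMSO as baseline. Chemicals passing a 25 uM duplicate screen were titrated to a 50 uM maximum.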

Another assay has as its system NCBI gene 100848466. Description: NVS_NR_bPR: NovaScreen (NVS) Nuclear Receptor Binding Assay for bovine Progextron Receptor (PR) (AID 2283343). The procedure, abridged: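 Steps: bovine uterine membranes were dosed with chemical alongside radioligand, incubated 18 hours, then radiodetected by scintillation counting. Initial testing used 25 uM in duplicate; confirmed actives were rerun as concentration series.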

The target in assay [18] is human Constitutive Androstane Receptor (CAR), NR1I3 (gene 9970) (UniProt Q14994). Description: NVS_NR_hCAR_Antagonist: NovaScreen (NVS) Nuclear Receptor Binding Assay for human Constitutive Androstane Receptor Antagonism (CAR) (AID 2283344). In short, it runs like this: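 Single 25 uM duplicate primary screen, with concentration-series follow-up on actives. Cell-free binding format run in antagonist mode, TR-FRET signal taken 1 h post-dose; activity is signal loss relative to DMSO.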

Where “and” joins values, the source holds several entries; their conditions need not be identical. Equal values may be shown once. Results filed as inconclusive are left out. Where a structure was tested more than once in an assay, its records may differ in their call. Calls of active or inactive are those of the source. How the source made its calls: active means hit-call score of the fitted dose curve at least 0.9, where 1 is the maximum; inconclusive means response in the unintended direction; inactive means score below 0.9.

Chain of chimpanzee Androgen Receptor (AR), AR (gene 747460) (O97775 whole entry, looked up): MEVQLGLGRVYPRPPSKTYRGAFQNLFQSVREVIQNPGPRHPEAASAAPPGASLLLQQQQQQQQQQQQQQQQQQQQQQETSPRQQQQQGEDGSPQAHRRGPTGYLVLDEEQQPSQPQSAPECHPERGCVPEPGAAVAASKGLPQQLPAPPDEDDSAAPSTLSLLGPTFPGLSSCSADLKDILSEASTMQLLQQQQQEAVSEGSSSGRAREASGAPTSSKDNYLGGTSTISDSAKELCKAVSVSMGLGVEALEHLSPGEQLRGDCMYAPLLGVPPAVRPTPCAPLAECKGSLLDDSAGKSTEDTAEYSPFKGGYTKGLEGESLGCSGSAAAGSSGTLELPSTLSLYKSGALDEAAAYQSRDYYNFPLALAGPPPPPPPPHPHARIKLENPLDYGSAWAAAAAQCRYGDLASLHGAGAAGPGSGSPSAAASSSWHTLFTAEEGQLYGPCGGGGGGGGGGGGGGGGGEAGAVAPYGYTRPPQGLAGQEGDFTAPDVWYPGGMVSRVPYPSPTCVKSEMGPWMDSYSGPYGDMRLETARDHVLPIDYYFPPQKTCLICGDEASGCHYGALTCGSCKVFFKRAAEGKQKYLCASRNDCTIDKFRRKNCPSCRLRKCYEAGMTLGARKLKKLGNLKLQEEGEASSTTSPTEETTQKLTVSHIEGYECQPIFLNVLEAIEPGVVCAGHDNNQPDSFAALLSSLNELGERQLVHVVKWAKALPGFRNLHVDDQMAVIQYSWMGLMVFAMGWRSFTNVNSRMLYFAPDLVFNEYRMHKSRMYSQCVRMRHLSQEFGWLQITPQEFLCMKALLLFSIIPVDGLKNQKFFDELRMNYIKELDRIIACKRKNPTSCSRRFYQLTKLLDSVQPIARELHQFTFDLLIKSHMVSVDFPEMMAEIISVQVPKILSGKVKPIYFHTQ
Chain of human Peripheral-type Benzodiazepine Receptor (PBR), TSPO (gene 706) (P30536 whole entry, looked up): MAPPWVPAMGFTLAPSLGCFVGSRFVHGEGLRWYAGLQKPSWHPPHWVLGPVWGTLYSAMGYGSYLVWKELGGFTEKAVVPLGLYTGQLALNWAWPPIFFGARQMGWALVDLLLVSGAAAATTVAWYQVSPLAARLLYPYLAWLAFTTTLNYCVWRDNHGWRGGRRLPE
Chain of Estrogen receptor (Homo sapiens) + Estrogen receptor beta (Homo sapiens) (P03372 whole entry, looked up, the tested form may be a part): as the sequence (P03372 whole entry, looked up, the tested form may be a part) above
Chain of Estrogen receptor (Homo sapiens) + Estrogen receptor beta (Homo sapiens) (Q92731 whole entry, looked up, the tested form may be a part): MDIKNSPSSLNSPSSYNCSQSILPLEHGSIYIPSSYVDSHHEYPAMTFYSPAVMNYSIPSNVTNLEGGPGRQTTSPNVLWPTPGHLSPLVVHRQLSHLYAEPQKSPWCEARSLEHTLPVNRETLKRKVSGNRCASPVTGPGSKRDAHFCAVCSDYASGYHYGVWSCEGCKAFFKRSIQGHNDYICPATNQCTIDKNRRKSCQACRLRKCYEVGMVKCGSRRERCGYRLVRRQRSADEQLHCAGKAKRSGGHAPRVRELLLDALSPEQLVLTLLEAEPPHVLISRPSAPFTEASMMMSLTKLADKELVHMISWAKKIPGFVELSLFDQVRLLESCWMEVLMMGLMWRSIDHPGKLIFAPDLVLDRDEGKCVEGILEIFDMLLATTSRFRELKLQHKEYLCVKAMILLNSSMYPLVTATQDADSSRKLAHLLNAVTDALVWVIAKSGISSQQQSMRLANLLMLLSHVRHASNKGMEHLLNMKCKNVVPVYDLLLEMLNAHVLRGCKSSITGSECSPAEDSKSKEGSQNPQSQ
Chain of rat Thyrotropin Releasing Hormone Receptor (TRH), Trhr (gene 25570) (Q01717 whole entry, looked up): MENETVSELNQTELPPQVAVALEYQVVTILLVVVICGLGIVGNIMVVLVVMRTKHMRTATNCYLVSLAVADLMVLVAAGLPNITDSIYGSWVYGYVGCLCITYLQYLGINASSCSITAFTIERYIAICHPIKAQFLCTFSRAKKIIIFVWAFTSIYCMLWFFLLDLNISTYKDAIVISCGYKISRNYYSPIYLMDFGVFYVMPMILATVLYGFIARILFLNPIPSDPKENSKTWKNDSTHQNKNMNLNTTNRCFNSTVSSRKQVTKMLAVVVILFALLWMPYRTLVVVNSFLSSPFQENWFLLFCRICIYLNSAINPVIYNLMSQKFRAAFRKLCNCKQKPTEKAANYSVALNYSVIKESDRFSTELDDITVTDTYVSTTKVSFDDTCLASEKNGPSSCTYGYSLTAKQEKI
Chain of bovine Gamma-Aminobutyric Acid Type A Receptor BDZ, alpha 5 site (GABARa5), GABRA5 (gene 523515) (Q08E50 whole entry, looked up): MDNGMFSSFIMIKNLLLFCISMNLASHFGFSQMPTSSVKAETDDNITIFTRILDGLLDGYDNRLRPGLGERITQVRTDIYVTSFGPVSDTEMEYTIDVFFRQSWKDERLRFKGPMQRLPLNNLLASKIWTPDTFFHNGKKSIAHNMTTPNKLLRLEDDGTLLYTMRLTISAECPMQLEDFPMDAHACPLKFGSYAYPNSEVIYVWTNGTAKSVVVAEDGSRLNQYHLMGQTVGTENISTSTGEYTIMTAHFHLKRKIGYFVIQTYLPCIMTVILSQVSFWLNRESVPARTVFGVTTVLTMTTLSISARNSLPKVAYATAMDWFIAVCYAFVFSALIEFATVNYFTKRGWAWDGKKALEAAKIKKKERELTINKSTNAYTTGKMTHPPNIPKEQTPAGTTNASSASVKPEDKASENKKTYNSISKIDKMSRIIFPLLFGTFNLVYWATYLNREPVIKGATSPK
Chain of rat Gamma-Aminobutyric Acid Type A Receptor, Non-Selective (GABAR-NonSelective), Gabra1 (gene 29705) (P62813 whole entry, looked up): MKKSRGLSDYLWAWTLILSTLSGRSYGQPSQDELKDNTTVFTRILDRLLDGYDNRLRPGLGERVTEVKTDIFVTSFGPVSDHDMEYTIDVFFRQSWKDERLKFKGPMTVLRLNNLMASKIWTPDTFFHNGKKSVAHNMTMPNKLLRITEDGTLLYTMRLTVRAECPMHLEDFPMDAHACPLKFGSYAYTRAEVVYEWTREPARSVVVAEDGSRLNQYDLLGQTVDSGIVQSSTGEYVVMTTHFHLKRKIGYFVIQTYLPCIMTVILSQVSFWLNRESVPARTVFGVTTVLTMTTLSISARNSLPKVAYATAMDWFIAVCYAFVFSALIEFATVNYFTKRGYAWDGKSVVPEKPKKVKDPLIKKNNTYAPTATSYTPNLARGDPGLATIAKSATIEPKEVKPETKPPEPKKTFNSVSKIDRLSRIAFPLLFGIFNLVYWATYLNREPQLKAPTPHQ

Take `CCCc1ccc(N)cc1`: the result in assay [1], in assay [2], in assay [3] and in assay [4] was inactive.
In the case of `C=C(C)C(N)=O`, the result in assay [5], in assay [2] and in [3] was inactive.
Turning to `COc1cc(OC)c2ccc(=O)oc2c1`, the concentration at half-maximal activity (AC50) (usually the concentration at which the activity in the assay is half-maximal) in assay [6] was 12.1 µM (active); in assay [7] it was 0.157 µM (active). Further, the molecule was classed as inactive in assay [2], in assay [3], in [4] and in [8].
For the molecule `CC(C)C(=O)c1ccccc1`, the call in assay [1], in assay [2], in assay [3] and in assay [4] was inactive.
Take `CCCCCC1C(=O)CCC1CC(=O)OC` (stereo not drawn): the AC50 in [7] was 11.6 µM (active) and 25 µM (active); in assay [10], 17.7 µM (active). For the same molecule, the result in assay [9], in [2] and in assay [3] was inactive.
In the case of `CC(=O)c1ccc2ccccc2c1`, the result in assay [1], in [2], in assay [3] and in assay [4] was inactive.
In the case of `O=C1OC2(c3ccc(O)cc3Oc3cc(O)ccc32)c2ccccc21`, the AC50 was 25 µM (active) and 9.1 µM (active) in [6]; 15.1 µM (active) in assay [7]; 15.8 µM (active) in [11]; 13.5 µM (active) in [10]; 9.78 µM (active) in [12]. For the same molecule, the result in [9], in assay [10], in assay [12], in [2] and in assay [3] was inactive.
Take `CCCCCCCCCCCCS`: the AC50 in assay [1] was 0.929 µM (active). For the same molecule, the molecule was classed as inactive in [2], in [3] and in [4].
As for `CC1(C)[C@H](C=C(Cl)Cl)[C@H]1C(=O)OCc1cccc(Oc2ccccc2)c1`, the outcome in [7] was inactive.
`CN1CCc2cccc3c2[C@H]1Cc1ccc(O)c(O)c1-3`: the AC50 in assay [6] is 1.83 µM (active); in assay [12], 0.02 µM (active). Moreover, the molecule was classed as inactive in assay [2] and in [3].
As to `CCCCCCCCOS(=O)(=O)O`, the call in [1], in [2] and in assay [3] was inactive.
In the case of `O=C(c1ccc(OCCN2CCCCC2)cc1)c1c(-c2ccc(O)cc2)sc2cc(O)ccc12`, the AC50 in [13] was 3.64 µM (active); in assay [14] it was 0.869 µM (active); in [16], 5.34 µM (active); in [7], 6.31 µM (active); in [17] it was 4.18 µM (active); in [18], 38.5 µM (active). For the same molecule, the AC50 in assay [10] is 25 µM (active). In addition, the result (in assay [15]; in assay [1]; in assay [9]; with NCBI gene 100848466; in assay [10]) was inactive.
Take `CCc1cccc(O)c1`: the call in assay [1], in assay [7], in assay [12], in assay [2], in [3] and in assay [4] was inactive.
As to `C=CC(=O)OCC(CO)(COC(=O)C=C)COC(=O)C=C`, the AC50 in [6] was 11 µM (active). Moreover, the outcome in assay [11] and in assay [12] was inactive.
Consider `CCC(C)(C)C1CCC(OC)CC1` (stereo not drawn), for which the molecule was called inactive in assay [1], in [2], in assay [3] and in assay [4].
